Our source for the inhibition values is ChEMBL document CHEMBL5606458, “ASAP - ZIKV NS2B-NS3 protease fluorescence single point” (2024).

In the experiment the target is Nonstructural protein 3 (Zika virus) (UniProt A0A024AXB9).
[1] abbreviates: PRVABC59, Concentration 15.0 uM, Number of replicates 1.0.
The mark [2] stands for this setting: PRVABC59, Concentration 50.0 uM, Number of replicates 1.0.

One may read the inhibition as the change of the read-out against control, counted positive when it falls.

SMILES strings stand for the structures. Screen size: about 2,700 compounds; about 160 (5.9%) showed an effect of 50% or more. Shown is part of a subset that was picked to be rich in strong results.

Sequence of Nonstructural protein 3 (Zika virus) (A0A024AXB9 as listed by the source): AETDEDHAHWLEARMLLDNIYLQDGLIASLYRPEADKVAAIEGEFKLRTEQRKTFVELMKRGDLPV

On to `COc1ccc(Cl)c(NC(=O)c2cc(Cl)ccc2NS(=O)(=O)c2ccc(Oc3ccccc3Cl)cc2)c1`, for which the inhibition under setting [1] was 25.8%.
Still for that read-out and setting: the same measure for `COc1ccc(-c2cc(NC(=O)c3cc(Cl)ccc3NS(=O)(=O)c3ccc(Oc4ccccc4Cl)cc3)[nH]n2)cc1`: 57.5%; for `COc1cc(NC(=O)c2cc(Cl)ccc2NS(=O)(=O)c2ccc(Oc3ccccc3Cl)cc2)ccc1Br`: 60.4%; for `COc1ccc(NC(=O)c2cc(Cl)ccc2NS(=O)(=O)c2ccc(Oc3ccccc3Cl)cc2)cc1C(F)(F)F`: 51.3%.
Still for that read-out and setting: for `Cc1ccc(NC(=O)c2cc(Cl)ccc2NS(=O)(=O)c2ccc(Oc3ccccc3Cl)cc2)cc1Br` the value was 43.3%; for `O=C(Nc1ccc(Br)c(C(F)(F)F)c1)c1cc(Cl)ccc1NS(=O)(=O)c1ccc(Oc2ccccc2Cl)cc1`, 29.1%.
As for `O=C(Nc1ccc(F)c(Br)c1)c1cc(Cl)ccc1NS(=O)(=O)c1ccc(Oc2ccccc2Cl)cc1`, the inhibition under setting [1] stood at 48.7%.
In the case of `O=C(Nc1cccc(Cl)c1Br)c1cc(Cl)ccc1NS(=O)(=O)c1ccc(Oc2ccccc2Cl)cc1`, the inhibition under setting [1] was determined as 25.4%.
The same measure, in the same setting: the same measure for `CC(=O)Nc1ccc(NC(=O)c2cc(Cl)ccc2NS(=O)(=O)c2ccc(Oc3ccccc3Cl)cc2)c(C(F)(F)F)c1`: 23.4%; for `O=C(Nc1cc(Br)ccc1F)c1cc(Cl)ccc1NS(=O)(=O)c1ccc(Oc2ccccc2Cl)cc1`: 24.4%; for `COc1cc(NC(=O)c2cc(Cl)ccc2NS(=O)(=O)c2ccc(Oc3ccccc3Cl)cc2)cc(OC)c1`: 24.1%.
Take `O=C(Nc1ccc(Br)cc1O)c1cc(Cl)ccc1NS(=O)(=O)c1ccc(Oc2ccccc2Cl)cc1`: the inhibition under setting [1] is 58.9%.
For the compound `O=Cc1ccc(N2CCC(C(=O)Nc3ccc(-n4cccn4)cc3)CC2)cc1`, the inhibition under setting [2] was determined as 21.4%.
`Cn1cc(NC(=O)c2ccccc2-c2ccc(C(=O)O)nc2)cn1`: the inhibition is, setting by setting: (PRVABC59, Concentration 49.5 uM, Number of replicates 2.0, Standard deviation 2.4498358087391408 %) -1.15%; (PRVABC59, Concentration 99.01 uM, Number of replicates 2.0, Standard deviation 1.6656005687321722 %) -0.876%; (PRVABC59, Concentration 198.0 uM, Number of replicates 2.0, Standard deviation 2.3203289956835937 %) 3.27%.
With `O=C(NCCc1c[nH]c2cccnc12)[C@@]1(c2ccc(F)cc2)CCCNC1`, the inhibition was 2.3% (PRVABC59, Concentration 49.5 uM, Number of replicates 2.0, Standard deviation 1.1099611949443484 %); -0.092% (PRVABC59, Concentration 99.01 uM, Number of replicates 2.0, Standard deviation 0.8664361984862207 %); -1.42% (PRVABC59, Concentration 198.0 uM, Number of replicates 2.0, Standard deviation 1.4816570758007732 %).
On to `O=C(c1cc(Cl)ccc1NS(=O)(=O)c1ccc(Oc2ccccc2Cl)cc1)N1CCN(C(=O)[C@@H]2CCCO2)CC1`, for which the inhibition under setting [1] was -3.32%.
`CC(C)c1cccc(C(C)C)c1NC(=O)C1CCN(c2ccc(C=O)cc2)CC1`: the inhibition under setting [2] was 22.1%.
Same read-out and setting: the same measure for `O=Cc1ccc(N2CCC(C(=O)N3CCC(Cc4ccccc4)CC3)CC2)cc1`: 24.7%.
`CNC(=O)[C@H]1CCN(S(=O)(=O)c2ccc(Oc3ccccc3Cl)cc2)C1`: the inhibition came to 6.33% (PRVABC59, Concentration 49.5 uM, Number of replicates 2.0, Standard deviation 2.3503648629811855 %); 8.32% (PRVABC59, Concentration 99.01 uM, Number of replicates 2.0, Standard deviation 2.692773952478603 %); 5.71% (PRVABC59, Concentration 198.0 uM, Number of replicates 2.0, Standard deviation 0.3043636351088153 %).
With `CC(=O)N1CCC(N(C)C(=O)c2cc(Cl)ccc2NS(=O)(=O)c2ccc(Oc3ccccc3Cl)cc2)CC1`, the inhibition under setting [1] turned out to be 11.3%.
In the case of `Cc1cc(CO)c2cccc(CC(=O)NCCc3ncc[nH]3)c2n1`, the inhibition (PRVABC59, Concentration 49.95 uM, Number of replicates 2.0, Standard deviation 0.020358613704702253 %) stood at 12.5% and the inhibition (PRVABC59, Concentration 99.9 uM, Number of replicates 2.0, Standard deviation 0.02544995300481825 %) is 32.3%.
On to `COc1cc(Cl)c(C)cc1NC(=O)c1cc(Cl)ccc1NS(=O)(=O)c1ccc(Oc2ccccc2Cl)cc1`, for which, under setting [1], the inhibition turned out to be 22.4%.
The same measure, in the same setting: the same measure for `COc1cc(Br)ccc1NC(=O)c1cc(Cl)ccc1NS(=O)(=O)c1ccc(Oc2ccccc2Cl)cc1`: 56.4%; for `COc1ncc(NC(=O)c2cc(Cl)ccc2NS(=O)(=O)c2ccc(Oc3ccccc3Cl)cc2)cc1Br`: 67.3%; for `CCc1cc(Br)ccc1NC(=O)c1cc(Cl)ccc1NS(=O)(=O)c1ccc(Oc2ccccc2Cl)cc1`: 41.5%.
Same read-out and setting: the same measure for `O=C(Nc1ncc(Br)cc1O)c1cc(Cl)ccc1NS(=O)(=O)c1ccc(Oc2ccccc2Cl)cc1`: 55.3%; for `O=C(Nc1ncc(F)cc1Br)c1cc(Cl)ccc1NS(=O)(=O)c1ccc(Oc2ccccc2Cl)cc1`: 23.4%; for `O=C(Nc1cnc(Cl)c(Br)c1)c1cc(Cl)ccc1NS(=O)(=O)c1ccc(Oc2ccccc2Cl)cc1`: 23%.
The same measure, in the same setting: for `COc1ncc(Br)cc1NC(=O)c1cc(Cl)ccc1NS(=O)(=O)c1ccc(Oc2ccccc2Cl)cc1` the value was 22.9%; for `O=C(Nc1ncc(Br)nc1Cl)c1cc(Cl)ccc1NS(=O)(=O)c1ccc(Oc2ccccc2Cl)cc1`, 16.8%; for `COc1ccc(CNC(=O)c2cc(Cl)ccc2NS(=O)(=O)c2ccc(Oc3ccccc3Cl)cc2)cc1F`, 26.5%.
Consider `O=C(c1cc(Cl)ccc1NS(=O)(=O)c1ccc(Oc2ccccc2Cl)cc1)N1CCN(c2ncccn2)CC1`, for which the inhibition under setting [1] was 7.48%.
For `O=Cc1ccc(N2CCC(C(=O)Nc3ccccc3I)CC2)cc1`, under setting [2], the inhibition stood at 24.9%.
The same measure, in the same setting: the same measure for `O=Cc1ccc(N2CCC(C(=O)Nc3ccc(Br)c(Cl)c3Cl)CC2)cc1`: 20.9%.
For the compound `CC(C)(C)N(C[C@H](O)c1ccc(O)c(CO)c1)C(=O)c1cc(Cl)ccc1NS(=O)(=O)c1ccc(Oc2ccccc2Cl)cc1`, under setting [1], the inhibition was found to be 14.6%.
Turning to `COc1ccccc1OCCCN(C)C(=O)C1CCN(c2ccc(C=O)cc2)CC1`, the inhibition under setting [2] was 22.6%.
As for `CC(C)(COC(=O)c1cccc(F)c1)NC(=O)c1cc(N)cc(Cl)c1`, the inhibition reads like this: (PRVABC59, Concentration 49.5 uM, Number of replicates 2.0, Standard deviation 1.1247891306000573 %) 3.45%; (PRVABC59, Concentration 99.01 uM, Number of replicates 2.0, Standard deviation 1.4129417390724304 %) 5.8%; (PRVABC59, Concentration 198.0 uM, Number of replicates 2.0, Standard deviation 1.2082537148179389 %) 9%.
As for `NCc1cccc(NC(=O)C2CN(C(=O)OCc3ccccc3)C2)c1`, the inhibition came to 1.12% (PRVABC59, Concentration 49.5 uM, Number of replicates 2.0, Standard deviation 0.7047125451631892 %); 3.88% (PRVABC59, Concentration 99.01 uM, Number of replicates 2.0, Standard deviation 1.0691153353532887 %); 10.1% (PRVABC59, Concentration 198.0 uM, Number of replicates 2.0, Standard deviation 0.2800776094724739 %).
As to `O=Cc1ccc(N2CCC(C(=O)NCCNC(=O)c3ccccc3Cl)CC2)cc1`, the inhibition under setting [2] stood at 20.1%.
`CC(=O)N[C@@H](Cc1ccc(CN)cc1)C(=O)Nc1cccc2c(CO)cc(C)nc12`: the inhibition runs as follows: (PRVABC59, Concentration 49.95 uM, Number of replicates 2.0, Standard deviation 1.5120886598590335 %) 62.5%; (PRVABC59, Concentration 99.9 uM, Number of replicates 2.0, Standard deviation 0.31634008358167093 %) 95.8%.
Take `CC(=O)N[C@@H](CCCCN)C(=O)Nc1ccccc1Cc1cccc2c(CO)cc(C)nc12`: the inhibition was -3.65% (PRVABC59, Concentration 49.95 uM, Number of replicates 2.0, Standard deviation 1.4556435772845158 %) and 11.6% (PRVABC59, Concentration 99.9 uM, Number of replicates 2.0, Standard deviation 0.5191459981690598 %).
In the case of `CC(=O)N[C@@H](CCCN)C(=O)Nc1cccc2c(CO)cc(C)nc12`, the inhibition by setting is: (PRVABC59, Concentration 49.95 uM, Number of replicates 2.0, Standard deviation 2.340889239911572 %) 9.01%; (PRVABC59, Concentration 99.9 uM, Number of replicates 2.0, Standard deviation 2.049858170273299 %) 41.2%.
`CC(=O)N[C@@H](CCCCN)C(=O)Nc1cccc2c(CO)cc(C)nc12`: the inhibition by setting is: (PRVABC59, Concentration 49.95 uM, Number of replicates 2.0, Standard deviation 2.062511665720634 %) 70.2%; (PRVABC59, Concentration 99.9 uM, Number of replicates 2.0, Standard deviation 0.26572610179233236 %) 93.5%.
With `Cc1cc(CO)c2cccc(C[C@H](NC(=O)Cc3cccc(CN)c3)C(=O)O)c2n1`, the inhibition is -1.72% (PRVABC59, Concentration 49.95 uM, Number of replicates 2.0, Standard deviation 1.661005908968333 %) and 6.96% (PRVABC59, Concentration 99.9 uM, Number of replicates 2.0, Standard deviation 1.2746087015891263 %).
With `CC(=O)N[C@@H](CCCN)C(=O)Nc1ccccc1Cc1cccc2c(CO)cc(C)nc12`, the inhibition by setting is: (PRVABC59, Concentration 49.95 uM, Number of replicates 2.0, Standard deviation 1.2164295290794762 %) 11.2%; (PRVABC59, Concentration 99.9 uM, Number of replicates 2.0, Standard deviation 0.5089666913167087 %) 30.6%.
In the case of `Cn1cc(CNC(=O)c2ccccc2[C@@H]2CCCNC2)cn1`, the inhibition reads like this: (PRVABC59, Concentration 49.5 uM, Number of replicates 2.0, Standard deviation 1.3820269413959925 %) -1.82%; (PRVABC59, Concentration 99.01 uM, Number of replicates 2.0, Standard deviation 1.129463511127855 %) -0.227%; (PRVABC59, Concentration 198.0 uM, Number of replicates 2.0, Standard deviation 0.6425212666298173 %) 0.6%.
